DRD3 agonist – qHTS of D3 Dopamine Receptor Agonist: qHTS; AID 652048, 2013; 410,000 compounds, 0.58% hits; max activation, %; D3R DiscoveRx beta-arrestin cells, luminescence, 90 min; D(3) dopamine receptor (Homo sapiens), P35462; in the data active = max activation above about 30%
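Agonist-mode cell screen: cells plated at 1500/well and incubated overnight at 37 °C, then exposed to library compounds for 90 min at 37 °C. Detection reagent was added for 30–60 min at room temperature, and luminescence was read.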
MBNL1-CUG inh – qHTS Assay for Inhibitors of MBNL1-poly(CUG) RNA binding. Muscleblind-like protein 1 (Homo sapiens), Q9NR56. TR-FRET MBNL1-His/biotin-(CUG)12 binding, 665/545 ratio. Potency, µM (doses to about 57.5 µM), most hits filed as inhibitors. 280,000 compounds, 0.036% hits; active = well fitted inhibition curve with a large enough effect in the signal ratio, with a control signal flat, not every such curve was filed as active; inconclusive = small, poorly fitted or top-dose-only effect, or effect the other way, or a change in a side signal; inactive = no such curve, though single readings can be large or run the other way; the % refers to the signal ratio
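TR-FRET readout: Ex 340 nm, 665/545 nm emission ratio, normalized to buffer-only (basal) and MBNL1-(CUG)12 controls. Complex of MBNL1-His with Biotin-(CUG)12, compounds 92 nM–58 uM, incubated 60 min at room temperature.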
D3 antag – qHTS of D3 Dopamine Receptor Antagonist: qHTS; D(3) dopamine receptor (Homo sapiens), P35462; D3R cells, DiscoveRx beta-arrestin luminescence, antagonist mode; active compounds read low; max response, negative = inhibition, %; 360,000 compounds, 2.5% hits; AID 652054, 2013; in the data active = max response below about -50%; inconclusive = no clear call, values can overlap the other calls
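Cells plated overnight at 1500 cells/well, then exposed to library compounds with dopamine controls for 90 minutes at 37 degrees C. DiscoveRx reagent added for 30–60 minutes at room temperature; luminescence read, quantitative HTS format.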
CBFb RUNX1 block – qHTS Assay for Compounds Blocking the Interaction Between CBF-beta and RUNX1 for the Treatment of Acute Myeloid Leukemia. AlphaScreen CBFb-His/RUNX1-biotin binding, biochemical. Potency, µM (highest dose often 59.8 µM), actives largely listed as inhibitors. 230,000 tested, under 10 active. AID 1477, 2009
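Inhibition was taken as any reduction in AlphaScreen signal from the CBF-beta–RUNX1 pair (His and biotin tags, 30 nM each), measured after compound (15 min) and bead (90 min) incubations at room temperature.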
PTHR1 ag – qHTS for PTHR1 Agonists: Primary Screen; AID 743266, 2014; 410,000 compounds, 0.075% hits; Parathyroid hormone/parathyroid hormone-related peptide receptor (Homo sapiens), Q03431; HEK293 GP2 PTHR1 cells, GloSensor cAMP luminescence, 1 h; Potency, µM (series often up to 115 µM), hits mostly activators; also: nearly all actives have a fitted effect of over 55% in size
Target sequence (Q03431 whole entry, looked up): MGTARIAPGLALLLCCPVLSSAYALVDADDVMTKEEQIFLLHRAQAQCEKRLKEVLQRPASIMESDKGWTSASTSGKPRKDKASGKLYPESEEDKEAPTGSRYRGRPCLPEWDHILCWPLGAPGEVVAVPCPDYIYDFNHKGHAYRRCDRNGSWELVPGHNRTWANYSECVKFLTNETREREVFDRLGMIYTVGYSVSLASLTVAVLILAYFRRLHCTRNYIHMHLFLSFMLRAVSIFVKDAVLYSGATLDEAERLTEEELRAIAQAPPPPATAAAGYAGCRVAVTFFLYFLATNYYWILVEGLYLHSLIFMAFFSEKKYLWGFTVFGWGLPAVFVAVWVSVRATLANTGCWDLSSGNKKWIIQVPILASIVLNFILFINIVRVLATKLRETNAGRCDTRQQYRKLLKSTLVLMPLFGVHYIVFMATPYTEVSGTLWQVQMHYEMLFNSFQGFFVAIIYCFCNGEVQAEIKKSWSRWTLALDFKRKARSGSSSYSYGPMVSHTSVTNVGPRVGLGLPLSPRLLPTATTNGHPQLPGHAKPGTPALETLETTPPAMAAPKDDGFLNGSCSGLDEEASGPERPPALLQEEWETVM
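HEK-293-derived GP2 cells expressing PTHR1 and a GloSensor cAMP reporter, 3,000/well, plated overnight, given luciferin plus IBMX (each 0.5 mM as added) for 1 h at 37 °C, then compound for 1 h at 37 °C. Luminescence was read after 15 min at room temperature.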
Integrin act MD – qHTS for Activators of Integrin-Mediated Alleviation for Muscular Dystrophy; alpha7betagal myoblasts, beta-gal FDG fluorescence, 48 h; Potency, µM (doses to about 38.3 µM), usual class: activators; 350,000 compounds, 0.064% hits; AID 624291, 2012; also: nearly all actives have a fitted effect of over 60% in size
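Alpha7betagal+/- myoblasts (passage 13) were plated 16-24 hr, then exposed to compounds (1:260 dilution of DMSO stock) for 48 hours at 37C. After MPER lysis, β-galactosidase reporter activity was read as FDG fluorescence (ex 480/em 540) after 30 minutes.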
Of the large screens only hits and unclear results are named; the others gave an inactive call; ! = not active in a repeat. The list is not random: actives were taken first. Their share in the collection is about 2.8%. Unless noted, calls follow the shape of the dose curve; as a rule, active = well fitted curve in the direction sought with a large enough effect; inconclusive = small, poorly fitted or top-dose-only effect, or another doubt; inactive = no such curve, though single readings can be large; an effect the other way counts as inactive or inconclusive.

O=C(CCc1ccccc1)c1nnc(-c2ccccc2)o1	CBFb RUNX1 block inconclusive, PTHR1 ag inconclusive, Integrin act MD 10µM
CC(O)CNCCNCc1c(OCc2ccccc2)ccc2ccccc12 (stereo not drawn)	MBNL1-CUG inh inconclusive, D3 antag inconclusive, PTHR1 ag inconclusive
CC(=O)Nc1nc(N2C(=O)c3ccccc3C2=O)n(-c2ccccc2)n1	D3 antag -63
Fc1ccc(-n2cc(CNCCc3cccnc3)c(-c3ccccc3Cl)n2)cc1	D3 antag -70
O=c1oc2cc(O)c(Cl)cc2c2ccccc12	MBNL1-CUG inh inconclusive
COc1cccc(C(=O)CSc2nnnn2C)c1	D3 antag -64
CCc1ccccc1Oc1nc(NCc2ccccc2)nc2ccsc12	D3 antag -52 (no result: MBNL1-CUG inh, CBFb RUNX1 block, Integrin act MD)
O=C(Nc1ccccc1C(=O)OCc1cc(=O)n2nc(C3CC3)sc2n1)c1cccc(F)c1	none (no result: MBNL1-CUG inh, D3 antag, CBFb RUNX1 block, Integrin act MD)
CCCCC[C@@H]1C=C(C(=O)O)[C@H](c2ccc(OC)c(OC)c2)N1S(=O)(=O)c1ccc(C)cc1	none (no result: MBNL1-CUG inh, CBFb RUNX1 block)
COc1ccc2oc(-c3ccccc3)c(OC)c(=O)c2c1	none (no result: DRD3 agonist, MBNL1-CUG inh, D3 antag, PTHR1 ag, Integrin act MD)
COC(=O)CN1C(c2ccc(Cl)cc2)=Nc2ccc(Cl)cc2C1c1ccccc1 (stereo not drawn)	none
O=C1c2ccccc2C(c2nnnn2Cc2ccccc2)N1C1CC1 (stereo not drawn)	none (no result: MBNL1-CUG inh, CBFb RUNX1 block, Integrin act MD)
CC1(C(=O)NS(=O)(=O)c2ccccc2OC(F)(F)F)CCN1C(=O)c1ccco1 (stereo not drawn)	D3 antag -60 (no result: MBNL1-CUG inh, CBFb RUNX1 block, Integrin act MD)
CCc1cccc(N(C(=O)c2csnn2)C(C(=O)NC(C)(C)C)c2ccncc2)c1 (stereo not drawn)	Integrin act MD inconclusive
Cc1ccc(NCc2nnc(SCC(=O)Nc3nnc(C)s3)n2C)cc1	Integrin act MD 10µM
COc1cccc(-c2nc(SCC(=O)NCC3CCCO3)c(-c3ccc(Cl)cc3)[nH]2)c1 (stereo not drawn)	none (no result: MBNL1-CUG inh, D3 antag, CBFb RUNX1 block, Integrin act MD)
Cc1ccc(NC(=O)NCc2nc3ccccc3n2C)cc1	Integrin act MD 4.5µM (no result: CBFb RUNX1 block)
CCCn1cnnc1CNC(=O)[C@H]1O[C@@H](n2cnc3c(N)ncnc32)[C@H](O)[C@@H]1O	none (no result: MBNL1-CUG inh, CBFb RUNX1 block, Integrin act MD)
O=C(CN1CCCC1)N1c2ccccc2Sc2ccc(C(F)(F)F)cc21	none
COCCCNC(=O)C[C@@H]1C[C@@]2(C(=O)OC)CCCCC=C2N(Cc2ccco2)C1=O	none (no result: MBNL1-CUG inh, CBFb RUNX1 block, Integrin act MD)
NCCNc1ccc([N+](=O)[O-])c(Sc2nc3ccccc3[nH]2)c1	MBNL1-CUG inh inconclusive
COc1ccc(Br)cc1CN1CCN(Cc2c[nH]c3ccccc23)CC1	D3 antag -90, Integrin act MD inconclusive (no result: CBFb RUNX1 block)
CN(C)c1ccc(CC(=O)N2CCCCC2c2cc(C(=O)Nc3cccc4c3CCCC4)no2)cc1 (stereo not drawn)	none (no result: MBNL1-CUG inh, CBFb RUNX1 block, Integrin act MD)
CC(C)n1c(NCc2nc3ccccc3n2C)nc2ccccc21	D3 antag -93, PTHR1 ag inconclusive
COc1ccc(CN2CCN(Cc3c[nH]c4ccccc34)CC2)c(OC)c1	D3 antag -74 (no result: MBNL1-CUG inh, CBFb RUNX1 block)
COc1ccc(S(=O)Cc2ccc(C(=O)N3CCN(c4cccc(C)c4C)CC3)o2)cc1 (stereo not drawn)	DRD3 agonist 45.0! (no result: CBFb RUNX1 block)
N=C(N)CCCOc1ccccc1-c1ccccc1	none (no result: MBNL1-CUG inh)
CN(C(=O)CSc1nc2ccc(NC(=O)CCc3ccccc3)cc2s1)c1ccccc1	none (no result: MBNL1-CUG inh, D3 antag, CBFb RUNX1 block, Integrin act MD)
CCCS(=O)(=O)c1nc(S(=O)(=O)c2ccc(C)cc2)c(N2CCN(CCO)CC2)s1	D3 antag -91.5, Integrin act MD inconclusive (no result: CBFb RUNX1 block)
CCCCCCCCCCCCCCCC(=O)O[C@@H]1CC(C)=C(/C=C/C(C)=C/C=C/C(C)=C/C=C/C=C(C)/C=C/C=C(C)/C=C/C2=C(C)C[C@@H](OC(=O)CCCCCCCCCCCCCCC)CC2(C)C)C(C)(C)C1	none (no result: MBNL1-CUG inh, D3 antag, CBFb RUNX1 block, PTHR1 ag, Integrin act MD)
COc1ccc(CCNC(=O)C2CCCN(c3ncccn3)C2)cc1 (stereo not drawn)	none
CCn1c(CC(=O)Nc2ccccc2)nnc1SCC(=O)Nc1nnc(C)s1	none (no result: CBFb RUNX1 block)
Clc1ccc(OCCCCN2CCc3ccccc3C2)cc1	D3 antag -114.3
NNC(=O)CN1C(c2cccc(Cl)c2)=Nc2ccc(Br)cc2C1c1ccccc1 (stereo not drawn)	D3 antag inconclusive
Cc1ccsc1C(=O)N1CCC1(C)C(=O)NS(=O)(=O)c1ccccc1C(F)(F)F (stereo not drawn)	DRD3 agonist 99 (no result: MBNL1-CUG inh, CBFb RUNX1 block, Integrin act MD)
CCCCN(C)C(=O)Cn1cnc2sc(C)c(S(=O)(=O)N3CCC(C)CC3)c2c1=O	none (no result: MBNL1-CUG inh, D3 antag, CBFb RUNX1 block, Integrin act MD)
O=C1c2ccccc2C(=O)N1CCCCc1cn(C[C@H]2CC[C@@H]([C@@H]3CC[C@H](Cn4cc(CCCCN5C(=O)c6ccccc6C5=O)nn4)O3)O2)nn1	DRD3 agonist 51.0 (no result: MBNL1-CUG inh, CBFb RUNX1 block)
N#Cc1ccsc1NC(=O)c1cnccn1	D3 antag -52
Cc1ccc(NC(=O)c2nc[nH]c2C(=O)N2CCN(C(=O)OC(C)(C)C)CC2)cc1	none (no result: MBNL1-CUG inh, CBFb RUNX1 block)
CCOC(=O)N1C(=O)[C@@](c2ccc(Cl)cc2)(C(C)C)N1C(=O)OCC	D3 antag -50.7 (no result: CBFb RUNX1 block)
Cc1ccc(NC(=O)c2cnc(N3CCN(c4ccccn4)CC3)c3ccccc23)c(Br)c1	DRD3 agonist 43.6
COc1cc(C)c2c(c1OC)C(=O)CC2	none (no result: MBNL1-CUG inh, CBFb RUNX1 block)
CCOC(=O)c1nnc(-c2ccccc2)o1	none
Cc1[nH]nc(-c2cccnc2)c1N=NN(C)C	D3 antag -89.5 (no result: MBNL1-CUG inh, CBFb RUNX1 block)

High-throughput results deposited in PubChem BioAssay by National Center for Advancing Translational Sciences (NCATS).
